The results in this text go back to PubChem BioAssay (Tox21).

A short description of experiment [1]: Human pregnane X receptor (PXR) small molecule agonists, qHTS cell viability counter screen (AID 1346977). Also: nearly all actives have a fitted effect of over 50% in size. Also: potency is read from the fitted curve at half-maximal effect. Particulars: PXR-Luc HepG2 viability, CellTiter-Fluor, 24 h; series mostly up to 92.4 µM. In short, it runs like this: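 PXR-Luc HepG2 cells (2,000/well, 5% charcoal-stripped FBS) preincubated 5 hr, then exposed to compounds 24 hr at 37 C. Viability read in the same wells by CellTiter-Fluor fluorescence, reagent added at 23 hr, 1 hr incubation.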

Experiment [2] can be described thus: Caspase-3/7 induction in HepG2 cells by small molecules, qHTS assay (AID 1346978). Also: nearly all actives have a fitted effect of over 15% in size. The conditions noted are these: HepG2 caspase-3/7 activation, Caspase-Glo luminescence, 17 h; series mostly up to 92.4 µM. In short, it runs like this:
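Wild-type HepG2 cells (2,000/well) were settled 5 h at 37 C, 5% CO2, then exposed to compounds in DMSO for 17 h. Caspase-3/7 activity was read by luminescence 30 min after adding Caspase-Glo 3/7 reagent at room temperature.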

Experiment [3] can be described thus: Caspase-3/7 induction in CHO-K1 cells by small molecules, qHTS cell viability counter screen (AID 1346979). Also: nearly all actives have a fitted effect of over 35% in size. Also: potency is read from the fitted curve at half-maximal effect. Particulars: CellTiter-Fluor fluorescence, 17 h; series mostly up to 92.4 µM. An outline of the steps: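 Wild-type CHO-K1 cells (1,500/well) treated with compound after 5 h plating; after 16 h at 37C, viability read as CellTiter-Fluor fluorescence following 1 h reagent incubation, in the same wells as the caspase read.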
In general terms: In qHTS, concentration-response curves come from the screen itself.

The nature of experiment [4]: Caspase-3/7 induction in CHO-K1 cells by small molecules, qHTS assay (AID 1346980). Also: nearly all actives have a fitted effect of over 15% in size. Particulars: CHO-K1 caspase-3/7 induction, Caspase-Glo luminescence, 17 h; series mostly up to 92.4 µM. In short, it runs like this: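 Wild-type cells were seeded at 1,500 per well and settled 5 hr at 37 C, 5% CO2, then exposed to DMSO-dissolved compounds for 17 hr. Caspase-Glo 3/7 reagent was added, and luminescence was read after 30min at room temperature.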

The nature of experiment [5]: Caspase-3/7 induction in HepG2 cells by small molecules, qHTS cell viability counter screen (AID 1346981). Also: nearly all actives have a fitted effect of over 30% in size. Particulars: CellTiter-Fluor fluorescence, 17 h; series mostly up to 92.4 µM. In short, it runs like this: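 CellTiter-Fluor fluorescence measured viability in the same wells used for Caspase-Glo 3/7. HepG2 (wild type) at 2,000 cells/well were pre-incubated 5 hr, dosed, and given reagent at 16 hr, with 1 hr further at 37C.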

The target of experiment [6] is Nuclear receptor subfamily 1 group I member 2 (Rattus norvegicus) (UniProt Q9R1A7). As to the kind of experiment: Rat pregnane X receptor (rPXR) activation by small molecules, qHTS assay (AID 1346983). Also: nearly all actives have a fitted effect of over 20% in size. The conditions noted are these: rPXR luciferase reporter cells, One-Glo luminescence, 24 h; max activation: active compounds read high. In short, it runs like this:
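Cell-based rPXR luciferase reporter assay, 2,000 cells per well, rested 5hr at 37 C before compound addition in DMSO, then 24 hr at 37 C. One-Glo reagent was added and luminescence read after 30 min at room temperature.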

For experiment [7], the target named is Nuclear receptor subfamily 1 group I member 2 (Homo sapiens) (UniProt O75469). As to the kind of experiment: CYP3A4 induction through human pregnane X receptor (PXR) by small molecules, qHTS assay (AID 1346984). Also: nearly all actives have a fitted effect of over 40% in size. The conditions noted are these: DPX-2 HepG2 PXR, CYP3A4-luciferin luminescence, 24 h; series mostly up to 46.1 µM. An outline of the steps:
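Read-out is luminescence after One-Glo addition, following a 3 hr, 37C incubation with Luciferin-IPA CYP3A4 substrate (3uM final). Before that, compounds were on DPX-2 cells (HepG2 co-transfected with PXR element plus CYP3A4-promoter luciferase) for 24 hr at 37C.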

For experiment [8] the target is unchanged. As to the kind of experiment: Human pregnane X receptor (PXR) activation by small molecules, qHTS assay (AID 1346985). Also: nearly all actives have a fitted effect of over 40% in size. The conditions noted are these: DPX-2 HepG2 CYP3A4-luciferase, 24 h; series mostly up to 38.3 µM. An outline of the steps: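 DPX-2 cells (HepG2 co-transfected with a PXR response element and a CYP3A4-promoter luciferase construct) were seeded at 2,000 per well, rested 5 hr at 37C, then exposed to DMSO-dissolved compounds for 24 hr. Activation was read as luciferase luminescence.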

Experiment [9] deals with Cytochrome P450 2C9 (Homo sapiens) (UniProt P11712). As to the kind of experiment: Cytochrome P450 Family 2 Subfamily C Member 9 (CYP2C9) small molecule antagonists: luciferase reporter qHTS assay (AID 1671198). Also: nearly all actives have a fitted effect of over 50% in size. Also: potency is read from the fitted curve at half-maximal effect. Particulars: P450-Glo CYP2C9 enzyme assay, luciferin luminescence; series mostly up to 115 µM. An outline of the steps: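 CYP2C9 activity was measured with a P450-Glo proluciferin substrate. Enzyme–substrate mix was held with compound for 10 min at room temperature, then NADPH regeneration solution was added for 1 h at 37C. Luciferin product was read as luminescence.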

The target in experiment [10] is Cytochrome P450 1A2 (Homo sapiens) (UniProt P05177). As to the kind of experiment: Cytochrome P450 Family 1 Subfamily A Member 2 (CYP1A2) small molecule antagonists: luciferase reporter qHTS assay (AID 1671199). Also: nearly all actives have a fitted effect of over 50% in size. Also: potency is read from the fitted curve at half-maximal effect. The conditions noted are these: P450-Glo CYP1A2 enzyme, luciferin luminescence, 1 h; series mostly up to 53 µM. In short, it runs like this:
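Luminescence from luciferin formed by CYP1A2 from a proluciferin substrate, read 20 min after detection reagent. Compound was pre-incubated 10 min with enzyme-substrate, and reaction started with NADPH regeneration solution for 1 h at room temperature; furafylline control.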
(In general: A reporter such as luciferase makes a cellular process visible.)

Experiment [11] has as its target Voltage-gated inwardly rectifying potassium channel KCNH2 (Homo sapiens) (UniProt Q12809). As to the kind of experiment: Human Ether-a-go-go-Related Gene (hERG) channel small molecule antagonists: fluorescence cell-based qHTS assay (AID 1671200). Also: nearly all actives have a fitted effect of over 50% in size. Also: potency is read from the fitted curve at half-maximal effect. The conditions noted are these: hERG-U2OS cells, FluxOR thallium flux fluorescence; series mostly up to 76.8 µM. In short, it runs like this: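 hERG-U2OS cells plated overnight at 37 C, loaded with FluxOR II dye 1 h at RT in dark; after 10 min, thallium stimulus added. Fluorescence (480/540 nm) read kinetically for 2 min at 1 s intervals.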
For orientation: The hERG channel carries a current that helps repolarise heart muscle cells.

Experiment [12] concerns the target Cytochrome P450 2D6 (Homo sapiens) (UniProt P10635). As to the kind of experiment: Cytochrome P450 Family 2 Subfamily D Member 6 (CYP2D6) small molecule antagonists: luciferase reporter qHTS assay (AID 1671196). Also: nearly all actives have a fitted effect of over 50% in size. Also: potency is read from the fitted curve at half-maximal effect. Particulars: P450-Glo CYP2D6 enzyme assay, luciferin luminescence, 1 h; series mostly up to 115 µM. In short, it runs like this:
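CYP2D6 activity was followed as luminescence from its luciferin product after a 1 h NADPH-driven reaction at room temperature. Enzyme-substrate mix and compound were pre-incubated for 10 min, and the signal was read 20 min after adding detection reagent.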

Experiment [13] has as its target Cytochrome P450 2C19 (Homo sapiens) (UniProt P33261). As to the kind of experiment: Cytochrome P450 Family 2 Subfamily C Member 19 (CYP2C19) small molecule antagonists: luciferase reporter qHTS assay (AID 1671197). Also: nearly all actives have a fitted effect of over 65% in size. Also: potency is read from the fitted curve at half-maximal effect. The conditions noted are these: P450-Glo CYP2C19 enzyme, luciferin luminescence, 1 h; series mostly up to 52.9 µM. In short, it runs like this: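 Quantitative high-throughput screen of the Tox21 library using CYP2C19 with proluciferin substrate. Reaction: NADPH regeneration, 37C, 1 h, after 10 min compound preincubation at room temperature. Readout: luminescence.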

Experiment [14] deals with Cytochrome P450 3A4 (Homo sapiens) (UniProt P08684). As to the kind of experiment: Cytochrome P450 Family 3 Subfamily A Member 4 (CYP3A4) small molecule antagonists: luciferase reporter qHTS assay (AID 1671201). Also: nearly all actives have a fitted effect of over 50% in size. Also: potency is read from the fitted curve at half-maximal effect. The conditions noted are these: P450-Glo CYP3A4 enzyme, luciferin luminescence, 1 h; series mostly up to 115 µM. An outline of the steps:
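P450-Glo CYP3A4 luminescent assay: compounds preincubated 10 min at room temperature with enzyme and proluciferin substrate, NADPH regeneration added, 1 h room-temperature reaction, stopped with luciferin detection reagent; luminescence read after 20 min. Ketoconazole positive control.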

For experiment [15], the target named is Nuclear receptor subfamily 1 group I member 2 (Homo sapiens) (UniProt O75469). As to the kind of experiment: Human pregnane X receptor (PXR) small molecule agonists, qHTS assay (AID 1346982). Also: nearly all actives have a fitted effect of over 35% in size. Particulars: PXR-Luc HepG2, CYP3A4 luciferase reporter, 24 h; series mostly up to 92.4 µM. In short, it runs like this: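 Agonist mode: luminescence from ONE-Glo after 24 h compound exposure at 37C in HepG2 cells carrying hPXR-responsive CYP3A4 luciferase, plated in charcoal-stripped serum medium 5 h beforehand.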

A number with no mark means an inactive call. Records with an inconclusive call do not appear. The source made the active and inactive calls. Calls follow the shape of the dose curve; as a rule, active = well fitted curve in the direction sought with a large enough effect in the repeat runs; inconclusive = weak or mixed curves; inactive = no such curve, though single readings can be large; an effect the other way counts as inactive or inconclusive.
% is scaled to controls: 0 for no effect and ±100 for the full control effect.

Nuclear receptor subfamily 1 group I member 2 (Homo sapiens), sequence (O75469 whole entry, looked up): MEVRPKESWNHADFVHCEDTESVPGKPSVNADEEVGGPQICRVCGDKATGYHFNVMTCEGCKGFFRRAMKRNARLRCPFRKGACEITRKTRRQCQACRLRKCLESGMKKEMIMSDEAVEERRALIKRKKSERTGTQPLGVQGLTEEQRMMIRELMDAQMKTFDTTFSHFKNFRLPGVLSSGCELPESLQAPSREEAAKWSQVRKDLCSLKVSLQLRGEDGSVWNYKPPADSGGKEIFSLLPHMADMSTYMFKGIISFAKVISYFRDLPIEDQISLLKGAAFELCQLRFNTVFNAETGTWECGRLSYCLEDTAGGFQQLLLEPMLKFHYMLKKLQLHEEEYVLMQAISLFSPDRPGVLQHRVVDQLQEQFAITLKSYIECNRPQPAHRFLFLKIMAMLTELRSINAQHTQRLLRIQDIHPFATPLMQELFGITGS
Voltage-gated inwardly rectifying potassium channel KCNH2 (Homo sapiens), sequence (Q12809 whole entry, looked up): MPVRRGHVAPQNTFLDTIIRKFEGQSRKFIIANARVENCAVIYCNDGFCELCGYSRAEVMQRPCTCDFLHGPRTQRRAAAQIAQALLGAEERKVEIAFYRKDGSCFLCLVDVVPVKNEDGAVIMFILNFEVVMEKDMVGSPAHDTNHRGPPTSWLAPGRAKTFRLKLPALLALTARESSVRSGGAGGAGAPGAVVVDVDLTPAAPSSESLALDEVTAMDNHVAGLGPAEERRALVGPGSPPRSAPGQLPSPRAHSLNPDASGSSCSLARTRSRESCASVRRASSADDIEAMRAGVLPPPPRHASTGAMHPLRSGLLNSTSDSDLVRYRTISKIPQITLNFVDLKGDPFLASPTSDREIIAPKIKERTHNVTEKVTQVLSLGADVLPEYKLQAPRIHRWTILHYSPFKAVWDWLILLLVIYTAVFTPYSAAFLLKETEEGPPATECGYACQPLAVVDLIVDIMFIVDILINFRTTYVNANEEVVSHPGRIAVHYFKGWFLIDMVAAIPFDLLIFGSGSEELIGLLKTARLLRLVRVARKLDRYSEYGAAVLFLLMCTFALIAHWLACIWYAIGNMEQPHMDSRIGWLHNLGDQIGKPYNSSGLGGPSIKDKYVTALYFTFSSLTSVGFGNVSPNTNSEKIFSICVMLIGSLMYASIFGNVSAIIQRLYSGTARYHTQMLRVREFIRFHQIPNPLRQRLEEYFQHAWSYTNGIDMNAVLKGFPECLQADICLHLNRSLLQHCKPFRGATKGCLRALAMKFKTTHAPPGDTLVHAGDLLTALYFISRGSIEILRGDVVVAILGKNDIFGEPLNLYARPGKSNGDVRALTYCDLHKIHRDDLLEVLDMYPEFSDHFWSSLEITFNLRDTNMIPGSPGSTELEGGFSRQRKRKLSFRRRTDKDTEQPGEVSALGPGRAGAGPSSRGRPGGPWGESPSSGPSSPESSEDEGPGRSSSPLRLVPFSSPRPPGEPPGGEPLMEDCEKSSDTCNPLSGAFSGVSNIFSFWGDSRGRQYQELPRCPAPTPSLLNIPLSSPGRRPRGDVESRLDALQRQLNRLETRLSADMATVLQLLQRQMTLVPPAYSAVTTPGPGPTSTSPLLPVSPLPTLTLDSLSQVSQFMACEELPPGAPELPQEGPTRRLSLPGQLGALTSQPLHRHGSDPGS
Cytochrome P450 2C9 (Homo sapiens), sequence (P11712 whole entry, looked up): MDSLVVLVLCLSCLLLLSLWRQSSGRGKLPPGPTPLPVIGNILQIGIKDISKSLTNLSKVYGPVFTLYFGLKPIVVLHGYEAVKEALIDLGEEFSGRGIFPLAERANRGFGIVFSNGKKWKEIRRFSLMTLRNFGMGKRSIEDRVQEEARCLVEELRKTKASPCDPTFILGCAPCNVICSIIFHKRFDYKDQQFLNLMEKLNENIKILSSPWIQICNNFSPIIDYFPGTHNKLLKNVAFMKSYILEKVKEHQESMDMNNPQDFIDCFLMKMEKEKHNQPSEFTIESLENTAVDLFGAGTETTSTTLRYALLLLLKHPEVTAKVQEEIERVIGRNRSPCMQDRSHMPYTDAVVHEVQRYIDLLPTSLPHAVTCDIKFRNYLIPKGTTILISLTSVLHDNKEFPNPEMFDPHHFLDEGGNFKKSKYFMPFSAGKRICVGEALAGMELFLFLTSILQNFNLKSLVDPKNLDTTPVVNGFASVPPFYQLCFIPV
Cytochrome P450 1A2 (Homo sapiens), sequence (P05177 whole entry, looked up): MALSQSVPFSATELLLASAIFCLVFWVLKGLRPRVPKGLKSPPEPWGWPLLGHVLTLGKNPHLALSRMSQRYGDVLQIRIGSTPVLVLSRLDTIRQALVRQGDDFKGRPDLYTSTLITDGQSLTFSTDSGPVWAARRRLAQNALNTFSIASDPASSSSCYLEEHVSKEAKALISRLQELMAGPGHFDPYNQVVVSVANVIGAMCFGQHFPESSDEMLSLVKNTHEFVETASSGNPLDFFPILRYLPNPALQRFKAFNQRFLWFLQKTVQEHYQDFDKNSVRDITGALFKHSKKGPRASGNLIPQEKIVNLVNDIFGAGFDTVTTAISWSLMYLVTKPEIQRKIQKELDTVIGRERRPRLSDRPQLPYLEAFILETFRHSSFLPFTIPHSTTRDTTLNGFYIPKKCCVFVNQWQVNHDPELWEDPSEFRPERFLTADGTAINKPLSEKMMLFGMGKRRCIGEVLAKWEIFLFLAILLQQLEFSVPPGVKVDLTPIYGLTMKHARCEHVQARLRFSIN
Cytochrome P450 3A4 (Homo sapiens), sequence (P08684 whole entry, looked up): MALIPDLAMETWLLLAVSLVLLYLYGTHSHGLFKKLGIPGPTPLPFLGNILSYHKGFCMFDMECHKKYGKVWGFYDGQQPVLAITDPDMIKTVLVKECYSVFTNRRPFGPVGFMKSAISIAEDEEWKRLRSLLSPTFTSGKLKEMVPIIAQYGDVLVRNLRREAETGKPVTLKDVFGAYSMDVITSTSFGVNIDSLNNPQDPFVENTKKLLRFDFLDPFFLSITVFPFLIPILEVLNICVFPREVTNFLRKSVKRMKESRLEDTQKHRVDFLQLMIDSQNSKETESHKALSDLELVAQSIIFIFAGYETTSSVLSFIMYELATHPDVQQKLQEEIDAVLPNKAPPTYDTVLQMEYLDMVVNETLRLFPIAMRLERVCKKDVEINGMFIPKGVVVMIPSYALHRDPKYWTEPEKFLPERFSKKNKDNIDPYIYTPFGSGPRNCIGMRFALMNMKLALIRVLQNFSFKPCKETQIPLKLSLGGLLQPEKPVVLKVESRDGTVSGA
Cytochrome P450 2D6 (Homo sapiens), sequence (P10635 whole entry, looked up): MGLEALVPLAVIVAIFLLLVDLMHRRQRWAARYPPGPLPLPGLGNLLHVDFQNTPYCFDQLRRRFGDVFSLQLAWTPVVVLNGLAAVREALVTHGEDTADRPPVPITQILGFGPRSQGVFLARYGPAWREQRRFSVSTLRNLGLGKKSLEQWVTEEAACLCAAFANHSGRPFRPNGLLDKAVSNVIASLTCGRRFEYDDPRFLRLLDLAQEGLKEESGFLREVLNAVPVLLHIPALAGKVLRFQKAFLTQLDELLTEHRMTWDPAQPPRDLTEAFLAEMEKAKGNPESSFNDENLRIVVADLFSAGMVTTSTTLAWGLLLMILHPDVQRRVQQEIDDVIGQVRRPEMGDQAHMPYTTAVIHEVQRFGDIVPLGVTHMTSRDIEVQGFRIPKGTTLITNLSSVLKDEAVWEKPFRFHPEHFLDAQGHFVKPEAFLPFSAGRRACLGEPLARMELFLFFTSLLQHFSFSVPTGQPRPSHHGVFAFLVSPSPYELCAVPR
Nuclear receptor subfamily 1 group I member 2 (Rattus norvegicus), sequence (Q9R1A7 whole entry, looked up): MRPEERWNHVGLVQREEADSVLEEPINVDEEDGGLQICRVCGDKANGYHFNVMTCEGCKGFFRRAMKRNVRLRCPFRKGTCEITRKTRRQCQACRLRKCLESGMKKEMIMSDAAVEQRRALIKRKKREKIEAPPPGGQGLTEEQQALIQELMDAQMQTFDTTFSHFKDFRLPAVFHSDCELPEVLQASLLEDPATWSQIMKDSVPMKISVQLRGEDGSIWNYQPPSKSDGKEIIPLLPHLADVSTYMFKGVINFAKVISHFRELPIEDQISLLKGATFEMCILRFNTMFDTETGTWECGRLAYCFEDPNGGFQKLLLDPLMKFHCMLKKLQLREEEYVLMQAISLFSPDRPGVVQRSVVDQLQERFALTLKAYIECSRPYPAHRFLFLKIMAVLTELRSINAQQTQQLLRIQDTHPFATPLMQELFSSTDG
Cytochrome P450 2C19 (Homo sapiens), sequence (P33261 whole entry, looked up): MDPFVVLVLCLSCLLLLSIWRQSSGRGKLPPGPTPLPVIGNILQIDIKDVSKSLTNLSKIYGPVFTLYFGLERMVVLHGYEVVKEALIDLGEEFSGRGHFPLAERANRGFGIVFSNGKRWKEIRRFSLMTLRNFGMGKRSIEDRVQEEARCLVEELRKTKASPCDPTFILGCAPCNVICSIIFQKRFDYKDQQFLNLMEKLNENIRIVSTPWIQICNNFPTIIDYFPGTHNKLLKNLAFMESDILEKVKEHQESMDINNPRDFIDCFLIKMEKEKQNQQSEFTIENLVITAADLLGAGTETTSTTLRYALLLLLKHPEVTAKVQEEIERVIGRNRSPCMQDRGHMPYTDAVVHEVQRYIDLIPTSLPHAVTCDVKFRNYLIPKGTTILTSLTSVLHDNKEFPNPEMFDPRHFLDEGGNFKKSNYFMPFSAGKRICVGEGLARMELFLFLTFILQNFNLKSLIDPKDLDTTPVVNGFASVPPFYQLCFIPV

For the molecule `Nc1ccc(S(=O)(=O)Nc2ccccc2)cc1`, the Potency entry in experiment [1], in experiment [2], in [3], in experiment [4], in experiment [5] and in [7] was “inactive” in each case. Further, the Potency result in [8], in [9], in experiment [10] and in experiment [11] was “inactive” in each case. Moreover, in experiment [6], the max activation is -5.46%.

For the molecule `O=[N+]([O-])c1cccc(S(=O)(=O)O)c1`, the Potency result in experiment [1], in [2], in experiment [3], in experiment [4] and in [5] was “inactive” in each case. For the same molecule, the Potency in experiment [12] was 7.21 µM (active); in [13] it was 32.2 µM (active); in experiment [9], 32.2 µM (active); in experiment [10], 40.5 µM (active); in experiment [11] it was 22.2 µM (active); in [14], 36.1 µM (active).

With `O=C1OC(=O)C2C3C=CC(C3)C12` (stereo not drawn), the Potency result in experiment [1], in experiment [2], in experiment [3], in experiment [4], in experiment [5] and in experiment [12] was “inactive” each time. In addition, the Potency entry in experiment [13], in experiment [10], in experiment [11] and in [14] was “inactive” throughout.

As to `N=c1ccn2c(n1)O[C@H]1[C@H](O)[C@@H](CO)O[C@H]12`, the Potency result in experiment [1], in [2], in experiment [3], in experiment [4], in experiment [5] and in [8] was “inactive” in each case. Further, the Potency entry in experiment [12], in experiment [13], in experiment [9], in [10], in experiment [11] and in [14] was “inactive” each time. Besides, in [6], the max activation was 4.22%.

With `COCCCN1CCC(NC(=O)c2cc(Cl)c(N)c3c2OCC3)CC1`, the Potency entry in [1], in [2], in experiment [3], in experiment [4], in [5] and in experiment [10] was “inactive” in each case. The Potency result in experiment [14] was “inactive”. Further, in experiment [9], the Potency was 3.09 µM (active).

As for `COc1ccc(C)cc1[N+](=O)[O-]`, the Potency entry in experiment [1], in experiment [2], in experiment [3], in experiment [4], in experiment [5] and in experiment [12] was “inactive” each time. Besides, the Potency entry in [9] and in [11] was “inactive” throughout. Also, the Potency in [10] is 10.2 µM (active); in [14] it was 36.1 µM (active).

For the molecule `NS(=O)(=O)c1ccc(N2CCCCS2(=O)=O)cc1`, the Potency entry in experiment [1], in [2], in experiment [3], in experiment [4], in experiment [15] and in [13] was “inactive” throughout. For the same molecule, the Potency entry in [9], in experiment [10], in experiment [11] and in experiment [14] was “inactive” throughout.

Turning to `CC(=O)c1ccc2c(c1)N(CCCN1CCC(CCO)CC1)c1ccccc1S2`, the Potency in experiment [1] was 26.6 µM (active); in experiment [3], 29.8 µM (active); in experiment [11] it was 3.01 µM (active). For the same molecule, the Potency result in experiment [2], in [4] and in experiment [8] was “inactive” each time. Besides, the max activation in [6] was -2.34%.

`Nc1ccc([N+](=O)[O-])c(C(F)(F)F)c1`: the Potency result in [1], in experiment [2], in [4], in [15], in experiment [11] and in experiment [14] was “inactive” throughout. The Potency in experiment [3] was 29.8 µM (active); in experiment [10], 11 µM (active).

Take `COC(C)(C)CCO`: the Potency result in experiment [1], in [2], in experiment [3], in experiment [4], in experiment [15] and in experiment [13] was “inactive” in each case. The Potency result in experiment [9], in experiment [10], in experiment [11] and in [14] was “inactive” in each case.
